# Measurements published in the supplement of paper PMC4166925.
# ± gives the standard deviation of the averaged measurements. In all, about 33,000 sequences were measured (“E-score (dimensionless, -0.5 to 0.5)”: median about -0.046, highest 2% from about 0.36 on). Many of the other results were omitted from the sample, so the highest values are more common in it than they were.
# System: T1, SpTbr T-box DNA-binding domain (GST fusion)
# T1 sequence: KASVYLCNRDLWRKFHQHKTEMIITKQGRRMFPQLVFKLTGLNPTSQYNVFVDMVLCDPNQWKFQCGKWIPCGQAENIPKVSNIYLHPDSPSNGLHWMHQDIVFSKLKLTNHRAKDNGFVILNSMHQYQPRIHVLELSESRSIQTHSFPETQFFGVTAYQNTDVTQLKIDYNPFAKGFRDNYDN
# Test: PBM E-score of 8-mer (E-score (dimensionless, -0.5 to 0.5)); Tbr is Tbrain of the sea star Patiria miniata (Pm) or the sea urchin Strongylocentrotus purpuratus (Sp); higher = stronger binding preference
# Details: the construct has about 5 more residues each side
# Method in brief: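 Universal Agilent oligonucleotide arrays, made double-stranded by primer extension, were incubated with 200 nM GST-fused Tbr T-box DNA-binding domain in PBS (pH 7.5). The protein was expressed in BL21 E. coli at 20 °C and purified by glutathione affinity chromatography. After scanning and quantification, the Universal PBM Analysis Suite assigned an enrichment E-score to each ungapped 8-mer, averaged over duplicate arrays.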
row,Sequence,PBM E-score of 8-mer
1,CGAACACC,0.321 ± 0.011
2,CAAGGTGA,0.392 ± 0.0089
3,GAGGTGTA,0.418 ± 0.014
4,CCAGCGGA,-0.0913 ± 0.043
5,AAGTGAGA,0.4 ± 0.018
6,ACGTGTCC,0.0769 ± 0.048
7,AGGCCTAT,-0.196 ± 0.034
8,ATTCACAA,0.299 ± 0.061
9,CCCACCAA,-0.0327 ± 0.016
10,AAGGGGCA,-0.297 ± 0.042
11,CACAATCC,0.0504 ± 0.056
12,ACTCGATG,-0.0556 ± 0.081
13,GGATGGAC,-0.203 ± 0.0084
14,ATTCACGG,0.259 ± 0.00064
15,CTGTGACA,0.31 ± 0.011
16,GATCACGC,0.359 ± 0.037
17,CGCCACAG,0.0527 ± 0.03
18,GATAACGC,0.288 ± 0.011
19,ACCTCCCT,0.00833 ± 0.034
20,ATGCCCAT,-0.184 ± 0.01
21,GTTGCGAA,0.393 ± 0.0099
22,CGTGTGTC,0.172 ± 0.058

row,Sequence,PBM E-score of 8-mer
1,GAGTGTTA,0.386 ± 0.021
2,CGCTCACA,0.263 ± 0.015
3,ATCTCCGG,0.0811 ± 0.031
4,ACGTGCGG,0.206 ± 0.011
5,ACGCCGGC,0.242 ± 0.0047
6,GACCTGCC,0.0636 ± 0.012
7,CGTTGGGC,-0.255 ± 0.022
8,TCATTTAA,-0.193 ± 0.036
9,GGAGCTAA,-0.165 ± 0.013
10,GATCTCAA,0.0536 ± 0.028
11,CTAGGTTA,-0.16 ± 0.08
12,ATGTGGAA,0.0153 ± 0.034
13,TAAGGTAA,-0.107 ± 0.0024
14,CGCAAGGA,-0.051 ± 0.018
15,CAGAGCAG,-0.246 ± 0.033
16,AGCGCCTC,0.268 ± 0.0083
17,AAGTGGTA,0.083 ± 0.018
18,ATCCAGCC,-0.0901 ± 0.0022
19,AGTTCACA,0.442 ± 0.013
20,ATAATCTC,-0.0752 ± 0.092
21,CTACTACC,-0.112 ± 0.033
22,CTTACACA,0.276 ± 0.035

row,Sequence,PBM E-score of 8-mer
1,GCGCTACC,0.295 ± 0.0067
2,AAAGTTCA,-0.0472 ± 0.047
3,ACCCCCCT,-0.162 ± 0.03
4,AACACATA,0.345 ± 0.029
5,AGACCTGA,-0.094 ± 0.0078
6,AATGGATC,-0.0632 ± 0.037
7,GCATGTCC,-0.0875 ± 0.095
8,ACGCTGAG,-0.115 ± 0.075
9,CACACCCA,0.421 ± 0.02
10,TATTCGGA,-0.284 ± 0.034
11,CCTGTGCG,0.125 ± 0.025
12,CGCGCGAG,0.304 ± 0.036
13,TGTGGTAA,0.133 ± 0.02
14,GTATTGAC,-0.0627 ± 0.015
15,ACAAGTGT,0.381 ± 0.019
16,GGAGGGTA,-0.0485 ± 0.045
17,ACTAGGTG,0.403 ± 0.012
18,CACACCTA,0.4806 ± 0.0011
19,GTCTTGGA,-0.322 ± 0.015
20,CTTTCGCA,0.421 ± 0.015
21,AGTGACAT,0.277 ± 0.056
22,AACTGTGG,0.128 ± 0.0018

row,Sequence,PBM E-score of 8-mer
1,ATATCCAT,-0.037 ± 0.059
2,ACACTCAG,0.232 ± 0.042
3,ACGAAAGA,-0.0823 ± 0.0021
4,AGAAGGTG,0.386 ± 0.015
5,CCAGGTGA,0.306 ± 0.012
6,GATTCGCA,0.327 ± 0.014
7,CACACGTC,0.451 ± 0.0092
8,AAGTGTCT,0.292 ± 0.033
9,TTGCCAAA,0.0607 ± 0.12
10,ACGACACC,0.419 ± 0.02
11,CCTGTGAA,0.363 ± 0.011
12,GTGCCATA,0.222 ± 0.024
13,ACACTTCA,0.412 ± 0.0084
14,CTGACACC,0.4611 ± 0.0014
15,AGGTGTGC,0.445 ± 0.014
16,GCGCGTGA,0.344 ± 0.033
17,AACGGGAT,-0.0959 ± 0.041
18,CCCACACA,0.199 ± 0.038
19,GGGCGAAC,-0.0364 ± 0.016
20,AGTAGGTA,-0.00286 ± 0.076
21,ATCGTCAA,0.158 ± 0.0046
22,ATGATGAA,-0.154 ± 0.044
